This passage reports Potency results from PubChem BioAssay (NCATS).

Test [1] deals with Calcium and integrin-binding protein 1 (Homo sapiens) (UniProt Q99828). The test can be described thus: Primary qHTS for Identification of Calcium Integrin Binding Protein 1 (CIB1) Competitor (AID 1508620).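 Also: GST tagged CIB1 binding a fluorescein labelled alphaIIb integrin peptide tracer; top concentration of the series differs between compounds.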 Summed up: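 CIB1-GST (1 uM final) and compound incubated 15 min at room temperature before adding FITC-alphaIIb peptide tracer (100 nM final). Competition for binding read by fluorescence polarization (ex 480, em 540) after another 15 min at room temperature.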
Sequence of Calcium and integrin-binding protein 1 (Homo sapiens) (Q99828 whole entry, looked up): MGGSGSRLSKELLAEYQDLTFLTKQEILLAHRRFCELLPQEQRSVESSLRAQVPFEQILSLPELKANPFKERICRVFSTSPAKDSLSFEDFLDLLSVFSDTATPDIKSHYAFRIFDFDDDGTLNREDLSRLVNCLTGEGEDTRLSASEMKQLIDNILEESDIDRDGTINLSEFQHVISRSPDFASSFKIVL

Test [2] in a line: Primary qHTS for small molecule stabilizers of the endoplasmic reticulum resident proteome: Secreted ER Calcium Modulated Protein (SERCaMP) assay (AID 1508630). Also: potency is read from the fitted curve at half-maximal effect. Summed up:
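The SH-SY5Y reporter protocol was run at 3 concentrations up to 38.3 uM (primary) or 11 concentrations (follow-up): 16 h compound, 100 nM thapsigargin for 4 h, then extracellular luciferase luminescence.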
For orientation: In qHTS, concentration-response curves come from the screen itself.

In test [3] the target is Cytochrome P450 2D6 (Homo sapiens) (UniProt P10635). Description: Cytochrome P450 family 2 subfamily D member 6 (CYP2D6) small molecule antagonists: luciferase biochemical (cell-free) qHTS assay (AID 1645840; active = well fitted curve in the direction sought with a large enough effect in the repeat runs; an effect the other way counts as inactive or inconclusive; also: nearly all actives have a fitted effect of over 55% in size; also: potency is read from the fitted curve at half-maximal effect). The gist of the method: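 P450-Glo CYP2D6 system: proluciferin substrate converted by enzyme to luciferin, read by luminescence proportional to activity. Enzyme-substrate mix with compound 10 min at room temperature, then NADPH regeneration 1 h before detection reagent.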
Sequence of Cytochrome P450 2D6 (Homo sapiens) (P10635 whole entry, looked up): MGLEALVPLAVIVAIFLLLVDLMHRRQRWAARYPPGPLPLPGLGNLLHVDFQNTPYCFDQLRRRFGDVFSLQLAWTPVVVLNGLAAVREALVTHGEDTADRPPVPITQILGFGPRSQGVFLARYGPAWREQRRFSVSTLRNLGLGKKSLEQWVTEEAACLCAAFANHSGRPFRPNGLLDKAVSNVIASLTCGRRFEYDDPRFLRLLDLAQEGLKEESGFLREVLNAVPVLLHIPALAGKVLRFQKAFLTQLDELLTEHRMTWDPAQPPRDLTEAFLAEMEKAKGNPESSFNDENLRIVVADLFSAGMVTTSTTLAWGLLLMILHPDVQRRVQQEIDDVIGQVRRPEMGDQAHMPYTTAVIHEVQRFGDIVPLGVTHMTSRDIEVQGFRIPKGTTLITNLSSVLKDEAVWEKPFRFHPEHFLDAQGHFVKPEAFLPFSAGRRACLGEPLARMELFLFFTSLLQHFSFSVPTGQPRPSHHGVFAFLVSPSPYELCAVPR

Test [4] is described as follows: A High-Content qHTS Against Drug Library for the Identification of Small Molecules that Inhibit DYT1 Early Onset Primary Dystonia-Associated Cell Pathology (AID 1645839; calls by dose curve; also: potency is read from the fitted curve at half-maximal effect). The gist of the method:
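High-content imaging quantified EGFP-TorsinA mislocalization in HEK293-derived cells inducibly expressing DYT1 mutant torsinA, after 48 h exposure to compound given together with tetracycline induction. Cell count served as a toxicity channel alongside %pathology.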

Test [5] in a line: Counterscreen qHTS for small molecule stabilizers of the endoplasmic reticulum resident proteome: GLuc-NoTag assay (AID 1508627). Also: potency is read from the fitted curve at half-maximal effect. Summed up: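 Counterscreen line: SH-SY5Y-GLuc-NoTag cells, treated with compound 19 hr before a 4 hr, 100 nM thapsigargin calcium depletion. Secreted Gaussia luciferase in the medium was measured by luminescence after coelenterazine was added (0.07x final), with cells unlysed.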
On the technique in general: A counterscreen serves to expose hits that act by an unwanted route or on another target.

Test [6] is described as follows: Confirmatory qHTS for small molecule stabilizers of the endoplasmic reticulum resident proteome: Secreted ER Calcium Modulated Protein (SERCaMP) assay (AID 1508628). Also: potency is read from the fitted curve at half-maximal effect; nearly all actives have a fitted effect of over 40% in size. The gist of the method: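 Reporter secretion upon ER calcium depletion (100 nM thapsigargin, 4 h, 37C) is measured as medium luminescence with coelenterazine, after 16 h compound pretreatment of SH-SY5Y-GLuc-SERCaMP cells; primary at three concentrations up to 38.3 uM, follow-up at 11 (up to 76.6 uM).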

Test [7] can be described thus: Cell Viability qHTS for small molecule stabilizers of the endoplasmic reticulum resident proteome (AID 1508629).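 Also: potency is read from the fitted curve at half-maximal effect; compound exposure about 46 h in total before the viability read.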 Particulars: cell viability counter-screen, 100 nM thapsigargin for final 4 h.

Records with an inconclusive call do not appear. Active and inactive are the calls of the source. Unless noted, calls follow the shape of the dose curve; as a rule, active = well fitted curve in the direction sought with a large enough effect; inconclusive = small, poorly fitted or top-dose-only effect, or another doubt; inactive = no such curve, though single readings can be large; an effect the other way counts as inactive or inconclusive.

Consider `NC(CO)(CO)CCc1ccc(Sc2cccc(OCc3ccccc3)c2)cc1Cl`, for which the Potency result in test [1] and in test [2] was “inactive” each time.

With `COC1CCC(N(C(=O)C2CCC(C)CC2)c2cc(C3=CCCCC3)sc2C(=O)O)CC1` (stereo unspecified), the Potency entry in test [1], in test [2] and in test [3] was “inactive” in each case.

As for `CCC(CC)[C@H](NC(C)=O)[C@@H]1[C@H](O)[C@@H](C(=O)O)C[C@@H]1N=C(N)N`, the Potency entry in test [1] and in test [2] was “inactive” each time.

With `O=c1c(O)c(-c2ccc(O)cc2)oc2cc(O)cc(O)c12`, the Potency entry in test [1] and in test [2] was “inactive” each time.

For the compound `COc1ccc(-c2nc(N3CCOCC3)c3sc(CN(C)c4ncc(C(=O)NO)cn4)cc3n2)cn1`, the Potency result in test [1] and in test [2] was “inactive” throughout.

`O=C(CCN1CCN(C(=O)OCc2cc(Cl)cc(Cl)c2)CC1)c1ccc2[nH]c(=O)oc2c1`: the Potency entry in test [1] and in test [2] was “inactive” throughout.

Turning to `Cc1nnc(C(C)C)n1C1C[C@H]2CC[C@@H](C1)N2CC[C@H](NC(=O)C1CCC(F)(F)CC1)c1ccccc1` (stereo partly specified), the Potency entry in test [1] and in test [2] was “inactive” in each case.

For the compound `CN1C[C@H]2c3ccccc3Oc3ccc(Cl)cc3[C@@H]2C1`, the Potency entry in test [1] and in test [2] was “inactive” throughout. In addition, the results for the Potency in test [4] and in test [3] were 11.2 µM (active) and 0.0062 µM (active), respectively.

Consider `CC1(C)CCC(CN2CCN(c3ccc(C(=O)NS(=O)(=O)c4ccc(NCC5CCOCC5)c([N+](=O)[O-])c4)c(Oc4cnc5[nH]ccc5c4)c3)CC2)=C(c2ccc(Cl)cc2)C1`, for which the Potency result in test [1] and in test [2] was “inactive” throughout.

Turning to `CC(C)C[C@H](CC(=O)O)C(=O)N[C@@H](Cc1c[nH]c2ccccc12)C(=O)N[C@@H](C)c1ccccc1`, the Potency entry in test [1] and in test [2] was “inactive” in each case.

With `CC[C@]1(O)C[C@@H]2CN(CCc3c([nH]c4ccccc34)[C@@](C(=O)OC)(c3cc4c(cc3OC)N(C)[C@H]3[C@@](O)(C(=O)OC)[C@H](OC(C)=O)[C@]5(CC)C=CCN6CC[C@]43[C@@H]65)C2)C1`, the Potency entry in test [1], in test [2] and in test [4] was “inactive” each time.

For the compound `CCOC1OC(=O)C[C@H]1NC(=O)[C@@H]1CCCN1C(=O)[C@@H](NC(=O)c1ccc(N)c(Cl)c1)C(C)(C)C` (stereo partly specified), the Potency result in test [1] and in test [2] was “inactive” throughout.

With `O=C1C[C@@H](c2ccc(O)cc2)Oc2cc(O)cc(O)c21`, the Potency entry in test [1] and in test [2] was “inactive” in each case.

Regarding `Cc1ccc([C@@H]2O[C@H](CO)[C@@H](O)[C@H](O)[C@@H]2O)cc1Cc1ccc(-c2ccc(F)cc2)s1`, the Potency result in test [1] and in test [2] was “inactive” throughout. The Potency in test [3] is 23.9 µM (active).

With `Cc1ccc(C(=O)Nc2cccc(C(F)(F)F)c2)cc1Nc1nc(-c2cccnc2)nc2c1cnn2C`, the Potency entry in test [1] and in test [2] was “inactive” throughout.

Consider `O=c1cc(-c2cccc3c2Sc2ccccc2S3)oc(N2CCOCC2)c1`, for which the Potency result in test [1] and in test [2] was “inactive” throughout.

Take `CCOC(CN1C(=O)[C@](CC(=O)Nc2ccc(C)cc2)(NC(=O)Nc2ccc(C)cc2)c2ccccc21)OCC`: the Potency result in test [1] and in test [2] was “inactive” in each case.

For `OC[C@@H](O)[C@H](O)[C@H](O)[C@@H](O)CO`, the Potency entry in test [1], in test [2], in test [4] and in test [3] was “inactive” each time.

`NC(=O)[C@@H](CCC(F)(F)F)N(Cc1ccc(-c2ncon2)cc1F)S(=O)(=O)c1ccc(Cl)cc1`: the Potency entry in test [1] and in test [2] was “inactive” throughout.

Turning to `C[C@@H](O)[C@H]1C(=O)N2C(C(=O)O)=C(S[C@@H]3CN[C@H](C(=O)N(C)C)C3)[C@H](C)[C@H]12`, the Potency result in test [1], in test [2], in test [4] and in test [3] was “inactive” each time.

As for `CO[C@H]1C=CC=C(C)C(=O)NC2=CC(=O)C(NCCN(C)C)=C(C[C@@H](C)C[C@H](OC)[C@@H](O)[C@@H](C)C=C(C)[C@@H]1OC(N)=O)C2=O`, the Potency entry in test [1] and in test [2] was “inactive” each time.

For `CC[C@@]1(O)C[C@H](O[C@H]2C[C@H](N(C)C)[C@H](O[C@H]3C[C@H](O)[C@H](O[C@H]4CCC(=O)[C@H](C)O4)[C@H](C)O3)[C@H](C)O2)c2c(cc3c(c2O)C(=O)c2c(O)cccc2C3=O)[C@@H]1C(=O)OC`, the Potency result in test [1] and in test [2] was “inactive” in each case.

In the case of `CC(C)[C@H](CO)Nc1nc(Nc2ccc(C(=O)O)c(Cl)c2)c2ncn(C(C)C)c2n1`, the Potency entry in test [1] and in test [2] was “inactive” each time.

In the case of `Cc1ccn(-c2ccc(-c3ncco3)cc2)c(=O)c1-c1ccc2nc(N)ncc2c1`, the Potency entry in test [1] and in test [2] was “inactive” throughout. In test [3], the Potency is 16.9 µM (active).

As to `CCS(=O)(=O)N1CC(CC#N)(n2cc(-c3ncnc4[nH]ccc34)cn2)C1`, the Potency result in test [1], in test [2] and in test [3] was “inactive” throughout.

`O=C1c2ccccc2-[n+]2ccc3c([nH]c4ccccc43)c21`: the Potency in test [5] was 2 µM (active); in test [6] it was 20 µM (active); in test [7], 1 µM (active); in test [2], 10.6 µM (active).

Regarding `CC(C)(Cc1ccc2ccccc2c1)NC[C@@H](O)COc1cccc(Cl)c1C#N`, the Potency entry in test [1] and in test [2] was “inactive” in each case. Besides, the Potency in test [3] is 0.379 µM (active).

For the compound `CS(=O)c1ccc(-c2nc(-c3ccc(F)cc3)c(-c3ccncc3)[nH]2)cc1` (stereo unspecified), the Potency entry in test [1] and in test [2] was “inactive” each time. Further, the Potency in test [3] is 6.74 µM (active).
